Laboratory results from PubChem BioAssay AID1863 (Southern Research Specialized Biocontainment Screening …, 2009).
The whole screen tested about 300,000 compounds, of which about 480 (0.16%) were called active.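 How the source made its calls: active means inhibition over 29.93%, a cutoff 3 SD above the screen mean, later confirmed by dose response; inconclusive means inhibition over 29.93% but no dose response follow-up; inactive means inhibition at most 29.93% or unconfirmed.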 Only a sample is shown. Potency and affinity values are given separately.

Experiment: inhibitors of PhoP regulon expression, primary screen, Salmonella Typhimurium, GFP reporter (AID 1863);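 further: 0% = low Mg2+ inducing control and 100% = high Mg2+ repressing control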
Details: S. Typhimurium PhoP-regulated promoter GFP reporter, 4 h; at 50 µM; stronger effect = higher value

inhibition, inactive:
O=C(Nc1ccccc1N1CCOCC1)C1CCN(S(=O)(=O)c2ccc(F)cc2)CC1 -4.59%, O=C(Nc1ccc(CN2CCOCC2)cc1)c1cccc(-c2cc3ccccc3oc2=O)c1 -5.22%, O=C1c2ccccc2NC(c2ccco2)N1O (stereo not drawn) 7.8%, O=C1c2ccccc2NC(c2ccc(-c3cccc([N+](=O)[O-])c3)o2)N1O (stereo not drawn) 43%, O=C1c2ccccc2NC(c2ccc(Cl)cc2Cl)N1O (stereo not drawn) 0.793%, Cc1cc([N+](=O)[O-])ccc1-c1ccc(C2Nc3ccccc3C(=O)N2O)o1 (stereo not drawn) -3.84%, O=C(N/N=C/c1ccccc1[N+](=O)[O-])c1ccc2c(c1)OCCO2 -4.47%, CCOC(=O)c1sc(=S)n(-c2ccc(C)cc2)c1SC -0.48%, Nc1nc(N2CCOCC2)nc2ccccc12 19.6%, Nc1nc(N2CCCCC2)nc2ccccc12 0.383%, O=C(N/N=C\c1cccc(Cl)c1)c1ccc(Cn2cc(Br)c([N+](=O)[O-])n2)o1 -28.5%, O=C(O)/C=C/c1ccccc1Oc1ccc(Cl)cc1Cl 1.78%, Nc1cc(C(=O)O)c(Oc2ccc(Cl)cc2Cl)cc1C(=O)O 9.23%, COc1ccc(N2CCN(C(=O)COc3cccc4ccccc34)CC2)cc1 4.64%, Cc1ccc(NCC(=O)N/N=C/c2ccc(C(=O)O)cc2)cc1 7.26%, CC(=O)N1CCOc2ccc(S(=O)(=O)N3CCC(C(=O)Nc4ccc(C)cc4)CC3)cc21 0.99%, O=C(Cn1nc(CNc2ccc(Cl)cc2)[n+]2c1CCCCC2)c1ccc(Cl)cc1 7.8%, O=C(Cn1nc(CNc2ccc(Br)cc2)[n+]2c1CCCCC2)c1ccc([N+](=O)[O-])cc1 5.85%, COc1ccc(NCc2nn(CC(=O)c3ccc(Br)cc3)c3[n+]2CCCCC3)cc1 -2.79%, O=C(Cn1nc(CNc2ccc(Cl)cc2)[n+]2c1CCCCC2)c1ccccc1 8.62%, O=C1Nc2ccccc2OCc2c1cccc2[N+](=O)[O-] -2.35%, O=C(O)C1CCC1C(=O)Nc1nc(-c2ccc(Cl)s2)cs1 (stereo not drawn) -4.65%, CCC(=O)c1ccccc1OCCCCn1cncn1 4.32%, CN1CCN(C(=O)CSc2nnc(COc3ccc(Cl)cc3)o2)CC1 5.2%, CC(=O)Nc1cccc(NC(=O)CCNC(=O)c2ccccc2)c1 5.9%, Cc1nnc(SCc2ccc(CC(=O)O)cc2)o1 -9.32%, COc1ccc(C(=O)NCC(c2cccs2)N2CCc3ccccc32)cc1OC (stereo not drawn) -7.86%, COC(=O)C1=C(C)NC2=C(C(=O)CC(C)(C)C2)C1c1cnn(C)c1C (stereo not drawn) -3.34%, C/C(=N\Nc1nc2ccccc2[nH]1)c1ccc(C)o1 9.28%, C/C(=N\Nc1nc2ccccc2[nH]1)c1ccc(Cl)s1 31.6%, CN(C)S(=O)(=O)c1ccc(C(=O)NCc2ccccc2)cc1 5.29%, CC(C)CNC(=O)COC(=O)c1cccc(S(=O)(=O)NCC(F)(F)F)c1 0.22%, Cn1c(=O)c(C(=O)NNC(=O)c2ccccc2Cl)c(O)c2ccccc21 3.12%
